# MLL AF4-AF9 inh – blocks AF4 peptide binding to human AF9. inhibition, % at 10 µM. AlphaScreen, biotin-AF4 peptide binding to FLAG-AF9. AID 651704. 350,000 tested, 0.47% active;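 active = every replicate reaching a set inhibition limit, whatever the replicate mean, cut at about 25% in these data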;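 also: 0% = plate neutral control median and 100% = total signal loss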
# RAD52 inh – RAD52 (human) annealing inhibition; P43351; inhibition, % at 18.7 µM; recombinant RAD52 DNA annealing, FRET fluorescence; 360,000 tested, 0.46% active;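 active = every replicate showing at least 50% inhibition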
# DENV2 CPE rescue – DENV2-induced cell death inhibition; 350,000 tested, 1.7% active; DENV2-infected cells, cytopathic effect rescue, plate reader; CPE inhibition, % at 9.99 µM; AID 651640; in the data active = CPE inhibition above about 20%, passing the limit was not always enough; tested in BHK-21 cells;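 also: 0% = median of neutral control wells and 100% = median of positive control wells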
# FGF22 binding – binders of recombinant human FGF22 by thermal shift; Q9HCT0; SYPRO orange fluorescence; percent of sucrose octasulfate shift, DMSO zero; activity (Tm shift, normalised), % at 9.99 µM; 340,000 tested, 1.5% active;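 active = mean Tm shift, scaled 0 neutral to 100 positive control, at about 1.3% or above, every replicate too, limit read from the data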
# ERAP1 inh – ERAP1 (human) enzyme inhibition. inhibition, % at 10.7 µM. 340,000 tested, 0.15% active. Q9NZ08. recombinant ERAP1, Leu-AMC fluorescence, 60 min;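 active = mean replicate inhibition of at least 30%, or all replicates individually reaching that 30% level; inactive = mean below 30% and not every replicate reaching it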;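 also: 0% = neutral control wells and 100% = L-leucinethiol positive control wells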
# Starred values were filed as active, the others as inactive; u = inconclusive; x = no result given. Only some compounds are listed: those with a hit (about 4% of all), similar ones and a draw of the others.
SMILES,MLL AF4-AF9 inh,RAD52 inh,DENV2 CPE rescue,FGF22 binding,ERAP1 inh
Cc1nnc(SCC(=O)Nc2ccccc2F)n1Cc1ccco1,2,3,64*,0,-5
CCCC(=O)Nc1ccc2c(c1)OC[C@@H](C)N(CCC)C[C@H](C)[C@H](OC)CN(C)C2=O,-2,-5,-4,0,-2
N#Cc1ccc(-c2ccc([C@H]3[C@H]4CN(S(=O)(=O)c5ccccc5)CCCCN4[C@H]3CO)cc2)cc1,-2,-34,0,0,4
C[C@@H]1CCCCO[C@H](CN(C)S(=O)(=O)c2ccc(Cl)cc2)[C@H](C)CN([C@H](C)CO)C(=O)c2cc(NS(=O)(=O)c3ccc(Cl)cc3)ccc2O1,x,x,-20,30*,x
N#Cc1ccc(-c2ccc([C@@H]3[C@@H]4CN(S(=O)(=O)Cc5ccccc5)C[C@H]3N4)cc2)cc1,x,x,15,0,x
C[C@@H]1CCCCO[C@@H](CN(C)S(=O)(=O)c2ccc(Cl)cc2)[C@H](C)CN([C@H](C)CO)C(=O)c2cc(NS(=O)(=O)c3cccs3)ccc2O1,2,24,-4,0,-1
COc1c(C)cc(C(=O)C2CCCN(Cc3ccc(Oc4ncccn4)cc3)C2)cc1C (centres undefined),2,-9,2,0,-5
O=C(Nc1ccccc1F)N[C@@H]1CC[C@H](CCNC(=O)C2CCCC2)O[C@H]1CO,-1,-3,26*,0,-1
Nc1ccc(C(=O)NN2C(=O)[C@H](Cl)C2c2ccc(Cl)cc2)cc1 (some centres undefined),1,-19,9,1.6*,-1
C[C@@H]1CCCCO[C@H](CN(C)C(=O)CCCN(C)C)[C@@H](C)CN([C@@H](C)CO)C(=O)c2cc(NC(=O)Nc3ccc4c(c3)OCO4)ccc2O1,x,x,47*,0,x
COc1ccc2c3c([nH]c2c1)[C@@H](CO)N(C(=O)CN(C)C)CC31CN(Cc2ccccc2)C1,15,60*,39*,0,-1
CS(=O)(=O)c1ccccc1-c1nnc(NC(=O)c2ccc(S(=O)(=O)N3CCCC3)cc2)o1,5,-10,1,0,3
CN(C)CC(=O)N[C@@H]1CC[C@H](CCNC(=O)C2CCCC2)O[C@@H]1CO,-1,1,54*,0,-2
COc1ccc2c3c([nH]c2c1)[C@H](CO)N(Cc1ccccc1F)CC31CN(C(=O)C2CCCC2)C1,0,-12,24*,0,2
COc1ccccc1CCc1nnc(CCC(=O)NCCOc2cccnc2)o1,0,-5,2,44*,0
COCC(=O)N1CC[C@@H]2[C@H]1c1cc(C#Cc3ccccc3)ccc1N[C@@H]2CO,-2,-48,-14,0,-3
Cc1cc(C)nc(N/N=C/c2ccccc2OCc2ccccc2)n1,5,-3,79*,0,-2
C[C@@H]1CN([C@H](C)CO)C(=O)Cc2cc(NC(=O)CCN3CCOCC3)ccc2O[C@@H]1CN(C)S(=O)(=O)c1cn(C)cn1,-4,-6,22*,0,0
COc1ccc2c3c(n(C)c2c1)[C@H](CO)N(C(=O)Nc1ccc(F)cc1)CC31CN(C(=O)Nc2c(C)noc2C)C1,3,-2,0,0,-3
Cc1cc(C(=O)Nc2cccc3c2O[C@H](CN(C)Cc2ccc(C(=O)O)cc2)[C@H](C)CN([C@H](C)CO)C3=O)n(C)n1,-8,14,46*,0,-1
C[C@H](CO)N1C[C@H](C)[C@H](CN(C)C(=O)Cc2ccncc2)Oc2cc(C#CC3(O)CCCC3)ccc2S1(=O)=O,3,-34,6,0,-2
C[C@H](NC(=O)[C@@H]1[C@@H](CO)[C@@H]2Cn3c(cccc3=O)[C@H]1N2Cc1cccnc1)c1ccccc1,-1,-10,-5,0,1
CCOC(=O)c1ccc(S(=O)(=O)N2CCN(C(=O)c3cc4ccccc4o3)CC2)cc1,1,-15,u,0,-6
COCC#Cc1ccc2c(c1)O[C@H](CN(C)S(C)(=O)=O)[C@H](C)CN([C@@H](C)CO)S2(=O)=O,-2,1,1,0,0
COc1ccc(NC(=O)N(C)C[C@@H]2Oc3c(NC(=O)CCCCCC(=O)Nc4ccccc4N)cccc3C(=O)N([C@@H](C)CO)C[C@@H]2C)cc1,1,-15,-4,0,-3

# Screening data deposited in PubChem BioAssay by Broad Institute.
